ChEMBL document CHEMBL3988442, “University of Dundee, Small-Polar-MMV Screening Library” (2021)

Target: T1, Proteasome subunit beta (Trypanosoma cruzi) (UniProt O96673)
T1 sequence (whole entry): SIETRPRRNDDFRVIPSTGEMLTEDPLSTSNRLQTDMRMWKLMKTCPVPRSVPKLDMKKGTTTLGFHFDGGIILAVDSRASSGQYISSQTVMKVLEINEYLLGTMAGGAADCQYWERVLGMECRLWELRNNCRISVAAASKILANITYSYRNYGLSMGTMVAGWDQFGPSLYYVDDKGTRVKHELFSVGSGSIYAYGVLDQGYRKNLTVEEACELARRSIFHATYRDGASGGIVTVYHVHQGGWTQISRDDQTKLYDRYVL
Assay: Trypanosoma cruzi proteasome chymotrypsin-like activity (TcProtChymo) assay. Note: in the data most compounds retested in dose-response had high values.
Assay type: functional
Set-up: scale not given: direction of the effect not stated beside the values
Conditions: 9.37 µM

SMILES | Percent Effect [%]
Cc1cccc2cc(CNCCCN3CCOCC3)c(=O)[nH]c12 | 11.2
CC(C)N(C)C(=O)C1=NOC2(CCN(C(=O)c3ccncc3)C2)C1 (stereo not given) | 12.6
Cc1cnn(CC(C)NCc2ccc(-n3cccn3)cc2)c1 (stereo not given) | -0.858
Cc1nc(C)n(C2CCCN(C(=O)Cc3cccnc3)C2)n1 (stereo not given) | 6.17
CN(C)C(=O)CN1CCCCC1c1nc(N)ncc1-c1cccc(F)c1 (stereo not given) | 17.9
O=C(C1CC1)N1CCN(Cc2coc(-c3ccc(Cl)cc3)n2)CC1 | -3.38
CN(CCNC(=O)N1CCN(Cc2ccon2)CC1)C1CCCC1 | -2.27
c1csc(N2CCCN(Cc3nc(C4CC4)no3)CC2)n1 | -1.18
N#Cc1ccc(C(=O)N2CC[C@H]3[C@@H]2CCC(=O)N3c2cccnc2)cc1 | 18.3
Cc1nn(C)c(C)c1C1CCCN1C(=O)c1ccc(Cl)o1 (stereo not given) | 1.27
Cc1nccn1-c1cc(CNC(=O)c2ccccn2)ccn1 | 17.6
O=C1COc2c(cccc2C(=O)N2CCCCC2Cn2cccn2)N1 (stereo not given) | 14.6
Cc1cc(C)n(CC2CCCN2CC(=O)N(C)C)n1 (stereo not given) | 9.19
CC(C)(C)C(=O)NCCc1ccn(-c2ccccc2)n1 | 8.92
CC(C)C(NC(=O)NCCNc1ccccn1)c1cccs1 (stereo not given) | 10.8
Cc1ccc(CN2CCCC3(COCCN(Cc4c[nH]nn4)C3)C2)o1 (stereo not given) | 0.855
CCNC(c1ccc(OC)cc1)c1cccnc1 (stereo not given) | 3.94
CCN(CC1CCCO1)C(=O)Nc1cc(OC)c(OC)cc1C (stereo not given) | 9.26
Cc1cc(C2CCCN2C(=O)c2cc3c(s2)CCC3)on1 (stereo not given) | 14.4
COc1ccccc1[C@@H]1CN(C(=O)c2csc(C)n2)C[C@H]1C(=O)O | 16.7

SMILES | Percent Effect [%]
CCc1ccc(CN2CCC3(CC2)CC(N2CCN(C)CC2)CO3)cc1 (stereo not given) | 11.6
Cc1ccc(C(=O)NC(C)CN2CCCC2=O)c(=O)[nH]1 (stereo not given) | 12.8
CCc1nnc2n1CCN(C(=O)c1cc3ccc(F)cc3nc1C)C2 | 6.59
CC(C)n1ccnc1C1CCN(Cc2ccc(Cl)c(F)c2)CC1 | 12.5
CC(C)c1ncc2c(n1)CN(Cc1ccc(C(N)=O)cc1)CC2 | 11.5
COc1cccc2c1ccn2CCC(=O)NCCCC(=O)O | 13.5
CN(C(=O)c1ccccn1)c1nc2c(s1)CCc1c-2cnn1C | 11.5
Cc1ccc2c(c1)OCCCC2NCc1nnc2n1CCCCC2 (stereo not given) | 0.772
CC(C)c1noc(CN2CCN(C(=O)c3ccccc3F)CC2)n1 | 6.82
O=C(c1ccc[nH]1)N1CCC(c2nccn2Cc2ccncc2)CC1 | 8.7
O=S(=O)(Nc1cnn(C2CCOCC2)c1)c1ccc(F)c(F)c1 | 8.01
CN(C)C(CNC(=O)c1cccc(-n2cnnn2)c1)c1ccccc1Cl (stereo not given) | 10.8
CC(O)CN1CCN(C(=O)c2ccc(Br)o2)CC1 (stereo not given) | 8.69
CC(NC1(CNC(=O)CC(C)(C)C)CCOCC1)c1ccccc1 (stereo not given) | 9.19
CC(=O)N1CC(=O)N(c2ccccc2)CC12CCN(Cc1nccs1)C2 (stereo not given) | 7.69
CN(C)CC1CN(Cc2csc(C3CCCC3)n2)CCO1 (stereo not given) | 7.02
Cc1cccc2nc(C(=O)N3CCC(Nc4cccnn4)CC3)cn12 | 8.16
O=C(CCNc1ncccn1)N1CCCC(n2ccnc2)C1 (stereo not given) | 9.78
CC(=O)N1CC(=O)N(c2cnn(C)c2)CC12CCN(CC1CC1)C2 (stereo not given) | 0.423
COCCNC(=O)c1cc2c(s1)CCN2C(=O)c1ccccc1 | 9.74

Species on record: Homo sapiens
Assay: To identify inhibition of the IFN signalling (Jak-Stat) pathway via expression of an eGFP reporter gene under the control of an IFN-stimulated response element (ISRE) containing MxA promoter.
Assay type: functional
Set-up: scale not given: direction of the effect not stated beside the values
Conditions: 30 µM

SMILES | Percent Effect [%]
Cc1cccc2cc(CNCCCN3CCOCC3)c(=O)[nH]c12 | 2.24
CC(C)N(C)C(=O)C1=NOC2(CCN(C(=O)c3ccncc3)C2)C1 (stereo not given) | 1.3
Cc1cnn(CC(C)NCc2ccc(-n3cccn3)cc2)c1 (stereo not given) | -0.795
Cc1nc(C)n(C2CCCN(C(=O)Cc3cccnc3)C2)n1 (stereo not given) | -10.7
CN(C)C(=O)CN1CCCCC1c1nc(N)ncc1-c1cccc(F)c1 (stereo not given) | 6.49
O=C(C1CC1)N1CCN(Cc2coc(-c3ccc(Cl)cc3)n2)CC1 | 43
CN(CCNC(=O)N1CCN(Cc2ccon2)CC1)C1CCCC1 | 4.26
c1csc(N2CCCN(Cc3nc(C4CC4)no3)CC2)n1 | 19
N#Cc1ccc(C(=O)N2CC[C@H]3[C@@H]2CCC(=O)N3c2cccnc2)cc1 | -4.58
Cc1nn(C)c(C)c1C1CCCN1C(=O)c1ccc(Cl)o1 (stereo not given) | 5.89
Cc1nccn1-c1cc(CNC(=O)c2ccccn2)ccn1 | 15.2
O=C1COc2c(cccc2C(=O)N2CCCCC2Cn2cccn2)N1 (stereo not given) | 10.8
Cc1cc(C)n(CC2CCCN2CC(=O)N(C)C)n1 (stereo not given) | 3.86
CC(C)(C)C(=O)NCCc1ccn(-c2ccccc2)n1 | 2.37
CC(C)C(NC(=O)NCCNc1ccccn1)c1cccs1 (stereo not given) | 8.29
Cc1ccc(CN2CCCC3(COCCN(Cc4c[nH]nn4)C3)C2)o1 (stereo not given) | 4.18
CCNC(c1ccc(OC)cc1)c1cccnc1 (stereo not given) | 6.89
CCN(CC1CCCO1)C(=O)Nc1cc(OC)c(OC)cc1C (stereo not given) | -8.32
Cc1cc(C2CCCN2C(=O)c2cc3c(s2)CCC3)on1 (stereo not given) | -0.279
COc1ccccc1[C@@H]1CN(C(=O)c2csc(C)n2)C[C@H]1C(=O)O | -4.31

SMILES | Percent Effect [%]
CCc1ccc(CN2CCC3(CC2)CC(N2CCN(C)CC2)CO3)cc1 (stereo not given) | -0.446
Cc1ccc(C(=O)NC(C)CN2CCCC2=O)c(=O)[nH]1 (stereo not given) | 18.2
CCc1nnc2n1CCN(C(=O)c1cc3ccc(F)cc3nc1C)C2 | -1.03
CC(C)n1ccnc1C1CCN(Cc2ccc(Cl)c(F)c2)CC1 | 18.3
CC(C)c1ncc2c(n1)CN(Cc1ccc(C(N)=O)cc1)CC2 | 11.1
COc1cccc2c1ccn2CCC(=O)NCCCC(=O)O | -6.02
CN(C(=O)c1ccccn1)c1nc2c(s1)CCc1c-2cnn1C | 16.9
Cc1ccc2c(c1)OCCCC2NCc1nnc2n1CCCCC2 (stereo not given) | -5.39
CC(C)c1noc(CN2CCN(C(=O)c3ccccc3F)CC2)n1 | 23.6
O=C(c1ccc[nH]1)N1CCC(c2nccn2Cc2ccncc2)CC1 | 11.4
O=S(=O)(Nc1cnn(C2CCOCC2)c1)c1ccc(F)c(F)c1 | -0.875
CN(C)C(CNC(=O)c1cccc(-n2cnnn2)c1)c1ccccc1Cl (stereo not given) | 10.5
CC(O)CN1CCN(C(=O)c2ccc(Br)o2)CC1 (stereo not given) | 22.7
CC(NC1(CNC(=O)CC(C)(C)C)CCOCC1)c1ccccc1 (stereo not given) | -9.78
CC(=O)N1CC(=O)N(c2ccccc2)CC12CCN(Cc1nccs1)C2 (stereo not given) | -3.63
CN(C)CC1CN(Cc2csc(C3CCCC3)n2)CCO1 (stereo not given) | -33
Cc1cccc2nc(C(=O)N3CCC(Nc4cccnn4)CC3)cn12 | 3.1
O=C(CCNc1ncccn1)N1CCCC(n2ccnc2)C1 (stereo not given) | 12
CC(=O)N1CC(=O)N(c2cnn(C)c2)CC12CCN(CC1CC1)C2 (stereo not given) | -7.14
COCCNC(=O)c1cc2c(s1)CCN2C(=O)c1ccccc1 | -0.33
